# Source: PubChem BioAssay (National Center for Advancing Translational Sciences (NCATS))
# IL-1B inflam inh – qHTS for Inhibitors of Inflammasome Signaling: IL-1-beta AlphaLISA Primary Screen; activity change, % at 57.5 µM; THP-1 LPS/ATP IL-1B secretion, AlphaLISA, 16 h; active compounds read low; AID 743279, 2014; 360,000 compounds, 4.7% hits; in the data active = activity change below about -50%; inconclusive = mostly about -30% to -49%
#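 Secreted IL-1B measured by AlphaLISA bead assay after 16 h compound exposure of THP-1 cells; compounds (final up to 57.5 uM) added 1 h before LPS (250 ng/mL) and ATP (1.25 mM) stimulation; lower signal means less secretion.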
# HT1080-NT tox – qHTS for induction of synthetic lethality in tumor cells producing 2HG: qHTS for the HT-1080-NT fibrosarcoma cell line. 360,000 compounds, 1.6% hits. Potency, µM (doses to about 46.1 µM), for inactives: top-dose activity, negative = less viability, usual class: cytotoxic. HT-1080-NT fibrosarcoma viability, CellTiter-Glo ATP luminescence, 48 h. AID 686970, 2013;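 also: NT is the 2HG producing partner of a matched IDH1 knockdown line; potency is read from the fitted curve at half-maximal effect; 0% = DMSO-treated cells and -100% = media-only wells without cells; nearly all actives have a fitted effect of over 55% in size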
#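 Toxicity toward the 2HG-producing NT line was scored as %Activity, normalised to DMSO and no-cell wells, from CellTiter-Glo luminescence after 48 hours' treatment.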
# TDP1 cell noCPT – qHTS for Inhibitors of human tyrosyl-DNA phosphodiesterase 1 (TDP1): qHTS in cells in absence of CPT. DT40 Tdp1-/- hTDP1 cells, no CPT, ATP luminescence, 48 h. Potency, µM (top dose mostly 46.2 µM), for the others: top-dose activity change, negative = growth inhibition, hits mostly inhibitors. 420,000 compounds, 15% hits. AID 686978, 2013; also: potency is read from the fitted curve at half-maximal effect; nearly all actives have a fitted effect of over 55% in size
#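 Growth of hTDP1-complemented DT40 Tdp1-knockout cells is measured by ATP luminescence after at least 48 hr compound exposure at 37 °C, with DMSO substituting for the 20 nM CPT used in the parallel screen.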
# DT40 TDP1 CPT – qHTS for Inhibitors of human tyrosyl-DNA phosphodiesterase 1 (TDP1): qHTS in cells in presence of CPT; chicken DT40 Tdp1-/-;hTDP1 cells + 20 nM CPT, ATP luminescence, 48 h; Potency, µM (top dose mostly 46.2 µM), inactives show at the highest dose activity change, negative = growth inhibition, usual class: inhibitors; 420,000 compounds, 12% hits; also: potency is read from the fitted curve at half-maximal effect; nearly all actives have a fitted effect of over 55% in size
#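 Chicken DT40 Tdp1-/- cells complemented with human TDP1, 400 cells/well, exposed to compounds plus 20 nM camptothecin for at least 48 h at 37 C; viability read as ATP content by CellTiter-Glo luminescence.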
# HT1080 IDH1KD tx – qHTS for induction of synthetic lethality in tumor cells producing 2HG: qHTS for the HT-1080-IDH1KD cell line; HT-1080 IDH1 knockdown viability, ATP luminescence, 48 h; Potency, µM (doses to about 46.1 µM), for inactives: at the highest dose activity, negative = toxicity, most hits filed as cytotoxic; 360,000 compounds, 2% hits; AID 686971, 2013;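 also: potency is read from the fitted curve at half-maximal effect; 0% = DMSO wells and -100% = cell-free medium wells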
#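 Assay cells: HT-1080 with IDH1 knockdown, 750 per well, RPMI/5% FBS. Exposure: 48 h at 37 °C following 2 h pre-incubation. Read: CellTiter-Glo luminescence; fitted concentration-response, curve class assigned.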
# Active calls of the source: *; u = inconclusive; x = no result shown; ! = repeats disagree; [ ] = remark or other dose. An excerpt weighted towards active compounds, which were near 19% of everything screened. Unless noted, calls follow the shape of the dose curve; as a rule, active = well fitted curve in the direction sought with a large enough effect; inconclusive = small, poorly fitted or top-dose-only effect, or another doubt; inactive = no such curve, though single readings can be large; an effect the other way counts as inactive or inconclusive. Unless noted, % is scaled to controls: 0 for no effect and ±100 for the full control effect.
SMILES,IL-1B inflam inh,HT1080-NT tox,TDP1 cell noCPT,DT40 TDP1 CPT,HT1080 IDH1KD tx
COc1ccc(-c2c(C#Cc3ccsc3)c3cc(-c4ccc(C(N)=O)cc4)ccc3n2C)cc1,-6.9,11.8%,u,23.1µM*,-10.0%
COc1ccc(-c2oc3c(c2C#CC(C)(C)O)C(OCCO)CC3)cc1 (stereo unspecified),-5.7,1.4%,u,u,2.8%
NC(=O)c1cc([N+](=O)[O-])ccc1NCc1cccnc1,28.3,4.0%,u,-25.5%,28.2%
Cc1ccc(NC(=O)c2ccccc2NS(=O)(=O)c2ccc(Cl)s2)cc1,-3.7,20.6µM*,14.6µM*,23.1µM*,u
NS(=O)(=O)c1ccc(CCNC(=O)c2ccc(C#CC3(O)CCCCC3)cc2)cc1,-7.7,u,2.59µM*,20.6µM*,u
COc1ccc2c(=O)c(-c3nc(C)cs3)coc2c1,0.0,-10.7%,-22.7%,-20.7%,-16.5%
S=C(NCCC(c1ccccc1)c1ccccc1)Nc1ccc(Cl)cc1,-92.0*,u,u,u,u
COc1cccc(/C=N\NC(=O)c2ccc(Cn3cc(Br)c([N+](=O)[O-])n3)o2)c1O,167.4,u,3.26µM*,u,u
CCc1ccccc1NCC(=O)Nc1ccc(Cl)c(C(F)(F)F)c1,x,u,16.4µM*,25.9µM*,u
Cc1cccc2c1-c1sc(C(=O)Nc3cccc([N+](=O)[O-])c3C)cc1CO2,-52.3*,-9.6%,23.1µM*,u,-2.2%
CN(C)CC(C)(C)CNS(=O)(=O)c1ccc(OC(F)(F)F)cc1,0.2,12.3%,-10.7%,-7.9%,1.5%
COc1ccccc1CNc1cc(-c2cccc(C#N)c2)ncn1,x,x,-16.6%,-21.0%,x
CCOc1ccc(/C=N/NC(=S)Nc2c(C)cccc2C)cc1,-24.1,-24.2%,20.6µM*,20.6µM*,-29.9%
CCOc1ccc(Cl)cc1-c1cc(C(=O)Nc2ccc(OC)nc2)[nH]n1,-17.6,-1.4%,u,u,-12.4%
CCN(CC)c1ccc(/C=C/c2ccc3ccccc3n2)cc1,x,x,0.159µM*,0.159µM*,x
Cc1ccc(C(=O)c2cn(CC(=O)Nc3ccc(C)cc3Cl)c3nc(C)ccc3c2=O)cc1,x,x,23.1µM*,10.3µM*,x
O=C(c1cccs1)N1CCCC(c2nc3c(nnn3Cc3c(Cl)cccc3Cl)c(=O)[nH]2)C1 (stereo unspecified),-24.9,-7.8%,u,u,-6.6%
CCC/C=C/c1ccc(CN2C(C)C(=O)N(Cc3cn(CC4CCCCC4)nn3)CCS2(=O)=O)cc1 (stereo unspecified),29.9,-22.3%,20.6µM*,u,-13.7%
CC1Cc2nc(SCC(=O)N3CCc4ccccc43)n(C)c(=O)c2S1 (stereo unspecified),18.0,-0.6%,23.1µM*,u,-0.3%
COc1cc2c(cc1OC)CN(CC(=O)Nc1ccc(Cl)cc1Cl)CC2,11.9,-12.3%,20.6µM*,20.6µM*,-8.8%
Cc1c2ccccc2cc(Cc2ccccc2)[n+]1C,18.1,-0.2%,13µM*,23.1µM*,20.6µM*
CC(C)N(Cc1ccccc1)C(=O)CN1C(=O)COc2ccc(S(=O)(=O)N3CCCCCC3)cc21,-21.3,-12.4%,13µM*,14.6µM*,-4.8%
Cn1c(N)c(C(=O)COC(=O)c2cc(C3CC3)nc3ccccc23)c(=O)n(C)c1=O,-4.0,1.1%,18.4µM*,13µM*,1.6%
CCOc1ccc(-n2c(=O)c3sc4ccccc4c3n(Cc3ccc(F)cc3)c2=O)cc1,x,x,u,-4.9%,x
CC(C)(C)OC(=O)N1CCC(c2c(C(=O)NCCc3ccccc3)cnn2-c2ccc(F)cc2F)CC1,x,x,18.4µM*,20.6µM*,x
SMILES,IL-1B inflam inh,HT1080-NT tox,TDP1 cell noCPT,DT40 TDP1 CPT,HT1080 IDH1KD tx
O=C(Nc1cccc(Cl)c1)c1cc(S(=O)(=O)N2CCCc3ccccc32)ccc1F,x,x,4.11µM*,10.3µM*,x
CC(OC(=O)Cc1ccccc1[N+](=O)[O-])C(=O)NC(=O)NC1CCCCC1 (stereo unspecified),6.5,0.2%,-10.1%,-8.1%,14.9%
COc1ccc(CCNc2ncnc3nc[nH]c23)cc1,x,x,6.31µM*,2.82µM*,x
Cc1ccc2c(CC(=O)NCc3ccco3)coc2c1C,60.2,5.17µM*,11.6µM*,13µM*,7.31µM*
O=S(=O)(c1ccc(Br)cc1)N1CCN(c2ccccc2)CC1,7.9,14.5%,-2.1%,12.7%,0.7%
COc1ccc(N2CCN(C(=O)c3ccc(NS(=O)(=O)c4cccc(F)c4)cc3)CC2)cc1,-3.6,-6.2%,u,u,-23.6%
Fc1cc(Cl)ccc1NC1=NCCCCC1,-67.2*,3.0%,-3.2%,-12.3%,1.4%
O=Cc1cccn1-c1ccc(O)cc1,13.0,18.6%,-43.9%,-25.9%,19.6%
O=c1[nH]c(=S)ccn1C1OC(CO)C(O)C1O (stereo unspecified),4.1,u,u,u,-22.0%
CN(C)CCn1c(=O)n(Cc2ccccc2)c(=O)c2c3c(sc21)CCCCC3,-63.6*,u,u,-6.6%,u
COc1cc(-c2nc(S(=O)(=O)c3ccc(Br)cc3)c(N3CCOCC3)o2)cc(OC)c1OC,x,x,8.2µM*,11.6µM*,x
O=C(N/N=C/c1cccc([N+](=O)[O-])c1)C(=O)N1CCCCCC1,6.3,13.3%,1.1%,-2.9%,13.7%
Cc1ccc(CSC(Nc2ccc(F)cc2)=C(C#N)C#N)cc1,-56.8*,u,3.26µM*,3.66µM*,u
NS(=O)(=O)c1ccc(CCNC(=O)CCCCCn2c(=S)[nH]c3ccc(Br)cc3c2=O)cc1,0.9,-3.4%,-29.0%,u,-5.0%
Oc1c(Br)cc(C=Nc2ccc3nc(-c4ccccc4)[nH]c3c2)c(O)c1Br,31.5,-20.2%,14.6µM*,16.4µM*,u
O=C(N=C1SC2CS(=O)(=O)CC2N1c1ccccc1)C1CCCCC1 (stereo unspecified),23.5,23.1%,-5.9%,-20.5%,18.3%
O=C(O)c1cc(N2CCCCC2)ccn1,17.5,15.8%,-25.8%,-10.7%,21.4%
